# Results as given in PubChem BioAssay (EPA / NIEHS).
# Active and inactive are the calls of the source. Rule for the calls: active = hit-call score of the fitted dose curve at least 0.9, where 1 is the maximum; inactive = score below 0.9.
# Tests used:
# Settings in all cases: mRNA level, 48 h; actives raise or lower the signal
# [1] = read-out: ABC Transporter (ABCB11), ABCB11 (gene 8647); assay: LTEA_HepaRG_ABCB11: Life Technologies and Expression Analysis (LTEA) Assay for ABC Transporter (ABCB11) using HepaRG (AID 2283463)
# Method in brief: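 Using HepaRG cultures held in 0.5% DMSO, chemicals were tested at half-log dilutions from 100 uM for 48 h. Induction or suppression of ABCB11 mRNA, normalized to ACTB, GAPDH and POLR2A, was fitted bidirectionally against vehicle.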
# [2] = read-out: ABC Transporter (ABCC2), ABCC2 (gene 1244); assay: LTEA_HepaRG_ABCC2: Life Technologies and Expression Analysis (LTEA) Assay for ABC Transporter (ABCC2) using HepaRG (AID 2283464)
# Method in brief: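 HepaRG cells were plated 48 h, switched to serum-free induction medium, then exposed in duplicate for 48 h to 8 concentrations (top 100 uM, half-log steps, 0.5% DMSO). ABCC2 mRNA was measured by qRT-PCR normalized to ACTB/GAPDH/POLR2A; bidirectional fitting versus DMSO.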
# [3] = read-out: Broad substrate specificity ATP-binding cassette transporter ABCG2 (Homo sapiens) (UniProt Q9UNQ0); assay: LTEA_HepaRG_ABCG2: Life Technologies and Expression Analysis (LTEA) Assay for ABC Transporter (ABCG2) using HepaRG (AID 2283465)
# Method in brief: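 Gene expression of ABCG2 in HepaRG liver cells is quantified by qRT-PCR following 48 h exposure across an eight-point series topping at 100 uM. Values come from bidirectional fitting relative to DMSO vehicle.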
# [4] = read-out: ATP-citrate lyase (ACLY), ACLY (gene 47); assay: LTEA_HepaRG_ACLY: Life Technologies and Expression Analysis (LTEA) Assay for ATP-citrate lyase (ACLY) using HepaRG (AID 2283466)
# Method in brief: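 ACLY expression changes in human HepaRG liver cells are quantified by qRT-PCR after 48 h exposure to test chemicals (maximum 100 uM, half-log steps). Values are fitted in both directions relative to 0.5% DMSO vehicle.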
# [5] = read-out: Peroxisomal acyl-coenzyme A oxidase 1 (ACOX1) gene, ACOX1 (gene 51); assay: LTEA_HepaRG_ACOX1: Life Technologies and Expression Analysis (LTEA) Assay for Peroxisomal acyl-coenzyme A oxidase 1 (ACOX1) gene using HepaRG (AID 2283467)
# Method in brief: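 Human HepaRG hepatic cultures, 48 h treatment with test chemicals up to 100 uM. ACOX1 expression read by qRT-PCR relative to 0.5% DMSO vehicle.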
# [6] = read-out: Alkaline Phosphatase, Placental (ALPP) gene, ALPP (gene 250); assay: LTEA_HepaRG_ALPP: Life Technologies and Expression Analysis (LTEA) Assay for Alkaline Phosphatase, Placental (ALPP) gene using HepaRG (AID 2283468)
# Method in brief: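 Differentiated human HepaRG cells were plated and cultured 48 h, then exposed in duplicate for 48 h in serum-free induction medium to eight half-log concentrations from 100 uM in 0.5% DMSO. ALPP mRNA was measured by TaqMan qRT-PCR, normalized to ACTB, GAPDH, POLR2A.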
# [7] = read-out: Bcl-2 (BAD) gene, BAD (gene 572); assay: LTEA_HepaRG_BAD: Life Technologies and Expression Analysis (LTEA) Assay for Bcl-2 (BAD) gene using HepaRG (AID 2283469)
# Method in brief: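 Activity values reflect up- or down-regulation of BAD mRNA in human HepaRG hepatic cells treated 48 h in serum-free medium, with eight-point half-log dosing capped at 100 uM and 0.5% DMSO vehicle.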
# [8] = read-out: Bcl-2 (BAX) gene, BAX (gene 581); assay: LTEA_HepaRG_BAX: Life Technologies and Expression Analysis (LTEA) Assay for Bcl-2 (BAX) gene using HepaRG (AID 2283470)
# Method in brief: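 qRT-PCR read-out of BAX mRNA, normalized to three housekeeping genes, after 48 h chemical exposure of human HepaRG cells in serum-free induction medium; eight-point half-log series, top 100 uM, 0.5% DMSO vehicle; bidirectional fit versus DMSO.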
# [9] = read-out: adenosine kinase (ADK) gene, ADK (gene 132); assay: LTEA_HepaRG_ADK: Life Technologies and Expression Analysis (LTEA) Assay for adenosine kinase (ADK) gene using HepaRG (AID 2283471)
# Method in brief: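 Differentiated HepaRG cells dosed 48 h in serum-free induction medium, 0.5% DMSO vehicle, eight half-log concentrations from 100 uM, in duplicate. ADK mRNA by TaqMan qRT-PCR normalised to ACTB, GAPDH, POLR2A; bidirectional fit versus DMSO.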
# [10] = read-out: Alpha-fetoprotein (AFP) gene, AFP (gene 174); assay: LTEA_HepaRG_AFP: Life Technologies and Expression Analysis (LTEA) Assay for Alpha-fetoprotein (AFP) gene using HepaRG (AID 2283472)
# Method in brief: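 qRT-PCR (Fluidigm TaqMan) readout of AFP transcript, normalized to three housekeeping genes, fitted bidirectionally against 0.5% DMSO baseline. HepaRG cells received chemicals for 48 h in serum-free induction medium, top concentration 100 uM, half-log steps.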
# [11] = read-out: BCL2L11 (gene 10018); assay: LTEA_HepaRG_BCL2L11: Life Technologies and Expression Analysis (LTEA) Assay for Bcl-2 (BCL2L11) gene using HepaRG (AID 2283473)
# Method in brief: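 Differentiated human HepaRG cells in serum-free induction medium were exposed in duplicate for 48 h to eight concentrations (top 100 uM, half-log steps, 0.5% DMSO). BCL2L11 mRNA was quantified by TaqMan qRT-PCR, normalized to ACTB/GAPDH/POLR2A, bidirectional fit versus DMSO.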
# [12] = read-out: Apolipoprotein A-V (APOA5) gene, APOA5 (gene 116519); assay: LTEA_HepaRG_APOA5: Life Technologies and Expression Analysis (LTEA) Assay for Apolipoprotein A-V (APOA5) gene using HepaRG (AID 2283474)
# Method in brief: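 Differentiated human HepaRG cells were exposed in duplicate for 48 h to eight half-log concentrations from 100 uM in 0.5% DMSO. APOA5 mRNA was quantified by TaqMan qRT-PCR, normalized to ACTB, GAPDH and POLR2A, and fitted bidirectionally against DMSO.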
# [13] = read-out: Apoptosis regulator Bcl-2 (Homo sapiens) (UniProt P10415); assay: LTEA_HepaRG_BCL2: Life Technologies and Expression Analysis (LTEA) Assay for Bcl-2 gene using HepaRG (AID 2283475)
# Method in brief: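 qRT-PCR read-out (Fluidigm TaqMan) of BCL2 transcript, normalised to three housekeeping genes, after 48 h chemical exposure of HepaRG cells; 8-point half-log series, top 100 uM, 0.5% DMSO vehicle. Gain or loss of signal fitted relative to DMSO baseline.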
# [14] = read-out: Bcl-2 (BID) gene, BID (gene 637); assay: LTEA_HepaRG_BID: Life Technologies and Expression Analysis (LTEA) Assay for Bcl-2 (BID) gene using HepaRG (AID 2283476)
# Method in brief: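 HepaRG, 48 h exposure, 8-pt half-log series, top 100 uM, 0.5% DMSO vehicle, duplicates. Readout: BID mRNA by TaqMan qRT-PCR; housekeeping-normalized; bidirectional curve fit vs DMSO baseline.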
# [15] = read-out: Caspase-3 (Homo sapiens) (UniProt P42574); assay: LTEA_HepaRG_CASP3: Life Technologies and Expression Analysis (LTEA) Assay for cysteine-aspartic acid protease (CASP3) using HepaRG (AID 2283477)
# Method in brief: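 Differentiated human HepaRG cells in serum-free induction medium were exposed 48 h to 8-point half-log concentrations from 100 uM (0.5% DMSO vehicle). CASP3 mRNA was measured by qRT-PCR, normalised to ACTB, GAPDH and POLR2A, with bidirectional fitting against DMSO.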
# [16] = read-out: Cytochrome P450 (CYP24A1), CYP24A1 (gene 1591); assay: LTEA_HepaRG_CYP24A1: Life Technologies and Expression Analysis (LTEA) Assay for Cytochrome P450 (CYP24A1) using HepaRG (AID 2283478)
# Method in brief: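 Differentiated HepaRG cells, pre-cultured 48 h, were exposed in duplicate for 48 h in serum-free induction medium to 8 half-log concentrations (top 100 uM, 0.5% DMSO). CYP24A1 mRNA was quantified by TaqMan qRT-PCR, normalized to ACTB/GAPDH/POLR2A, fitted bidirectionally versus DMSO.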
# [17] = read-out: Cytochrome P450 (CYP1A2), CYP1A2 (gene 1544); assay: LTEA_HepaRG_CYP1A2: Life Technologies and Expression Analysis (LTEA) Assay for Cytochrome P450 (CYP1A2) using HepaRG (AID 2283479)
# Method in brief: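 Differentiated human HepaRG cells in serum-free induction medium were exposed in duplicate for 48 h to 8-point half-log concentrations up to 100 uM in 0.5% DMSO. CYP1A2 mRNA measured by qRT-PCR, normalized to ACTB, GAPDH, POLR2A; bidirectional fit vs DMSO.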
# [18] = read-out: cysteine-aspartic acid protease (CASP8), CASP8 (gene 841); assay: LTEA_HepaRG_CASP8: Life Technologies and Expression Analysis (LTEA) Assay for cysteine-aspartic acid protease (CASP8) using HepaRG (AID 2283480)
# Method in brief: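 Concentration-response in duplicate up to 100 uM (half-log steps, 0.5% DMSO) on differentiated HepaRG cultures for 48 h. Expression change of CASP8 mRNA is determined by TaqMan qRT-PCR with housekeeping-gene normalization.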
# [19] = read-out: Cytochrome P450 (CYP2B6), CYP2B6 (gene 1555); assay: LTEA_HepaRG_CYP2B6: Life Technologies and Expression Analysis (LTEA) Assay for Cytochrome P450 (CYP2B6) using HepaRG (AID 2283481)
# Method in brief: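 Differentiated HepaRG cells, serum-free induction medium, exposed 48 h in duplicate to 8-point half-log concentrations from 100 uM in 0.5% DMSO. CYP2B6 mRNA by qRT-PCR, normalized to ACTB, GAPDH, POLR2A; bidirectional fit versus DMSO.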
# [20] = read-out: Cytochrome P450 2C19 (Homo sapiens) (UniProt P33261); assay: LTEA_HepaRG_CYP2C19: Life Technologies and Expression Analysis (LTEA) Assay for CYP2C19 using HepaRG (AID 2283482)
# Method in brief: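 Differentiated human HepaRG cells were exposed for 48 h in serum-free induction medium to 8 concentrations (top 100 uM, half-log steps, 0.5% DMSO). CYP2C19 mRNA was measured by qRT-PCR, normalized to ACTB/GAPDH/POLR2A, and fitted bidirectionally against DMSO.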
# Chain of Caspase-3 (Homo sapiens) (P42574 whole entry, looked up): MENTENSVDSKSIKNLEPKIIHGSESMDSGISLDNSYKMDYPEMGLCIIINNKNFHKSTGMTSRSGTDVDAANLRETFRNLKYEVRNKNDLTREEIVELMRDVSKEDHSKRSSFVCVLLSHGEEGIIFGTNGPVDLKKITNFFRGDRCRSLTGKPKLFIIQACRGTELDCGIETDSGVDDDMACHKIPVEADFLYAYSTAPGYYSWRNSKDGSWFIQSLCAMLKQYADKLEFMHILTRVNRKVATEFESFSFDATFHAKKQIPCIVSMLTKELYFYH
# Chain of Apoptosis regulator Bcl-2 (Homo sapiens) (P10415 whole entry, looked up): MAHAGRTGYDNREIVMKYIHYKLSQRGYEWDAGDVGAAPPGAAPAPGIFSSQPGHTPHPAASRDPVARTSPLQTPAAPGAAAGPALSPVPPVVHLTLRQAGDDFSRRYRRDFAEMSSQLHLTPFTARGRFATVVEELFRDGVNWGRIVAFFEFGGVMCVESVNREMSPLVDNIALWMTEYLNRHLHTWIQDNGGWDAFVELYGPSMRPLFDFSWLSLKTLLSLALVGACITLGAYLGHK
# Chain of Broad substrate specificity ATP-binding cassette transporter ABCG2 (Homo sapiens) (Q9UNQ0 whole entry, looked up): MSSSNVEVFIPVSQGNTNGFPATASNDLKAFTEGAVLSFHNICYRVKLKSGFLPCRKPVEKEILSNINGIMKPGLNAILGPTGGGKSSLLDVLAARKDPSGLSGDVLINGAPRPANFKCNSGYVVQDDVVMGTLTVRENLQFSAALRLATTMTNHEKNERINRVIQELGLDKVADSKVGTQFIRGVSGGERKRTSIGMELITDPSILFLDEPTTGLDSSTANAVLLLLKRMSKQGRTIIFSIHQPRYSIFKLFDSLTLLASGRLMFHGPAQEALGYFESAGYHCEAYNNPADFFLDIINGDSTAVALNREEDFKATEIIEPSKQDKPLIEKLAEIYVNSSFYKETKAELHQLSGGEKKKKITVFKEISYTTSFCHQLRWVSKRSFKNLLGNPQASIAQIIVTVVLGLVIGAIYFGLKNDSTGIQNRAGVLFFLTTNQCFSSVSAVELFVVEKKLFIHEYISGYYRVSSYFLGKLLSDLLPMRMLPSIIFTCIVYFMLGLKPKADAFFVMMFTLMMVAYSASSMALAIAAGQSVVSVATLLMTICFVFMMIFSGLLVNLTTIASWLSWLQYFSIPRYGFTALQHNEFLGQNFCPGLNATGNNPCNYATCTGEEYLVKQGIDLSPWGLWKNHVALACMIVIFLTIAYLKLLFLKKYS
# Chain of Cytochrome P450 2C19 (Homo sapiens) (P33261 whole entry, looked up): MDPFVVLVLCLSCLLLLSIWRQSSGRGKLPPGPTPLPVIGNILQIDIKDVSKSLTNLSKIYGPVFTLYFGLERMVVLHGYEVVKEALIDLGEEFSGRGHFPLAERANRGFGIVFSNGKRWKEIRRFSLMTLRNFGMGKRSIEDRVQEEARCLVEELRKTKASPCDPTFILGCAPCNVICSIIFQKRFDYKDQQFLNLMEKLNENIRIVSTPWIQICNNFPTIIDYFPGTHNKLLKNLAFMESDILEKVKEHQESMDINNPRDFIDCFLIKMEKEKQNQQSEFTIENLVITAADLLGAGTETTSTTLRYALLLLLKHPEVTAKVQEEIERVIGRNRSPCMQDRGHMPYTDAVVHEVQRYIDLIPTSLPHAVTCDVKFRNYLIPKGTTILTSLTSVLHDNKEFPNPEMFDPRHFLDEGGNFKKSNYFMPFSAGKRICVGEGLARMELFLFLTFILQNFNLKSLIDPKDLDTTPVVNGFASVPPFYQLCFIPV
smiles,measurement,setting,value
CCOC(=O)COc1cc(-c2nn(C)c(OC(F)F)c2Cl)c(F)cc1Cl,outcome,[1],inactive
same,AC50,[2],50 µM (active)
same,outcome,[3],inactive
same,outcome,[4],inactive
same,outcome,[5],inactive
same,outcome,[6],inactive
same,outcome,[7],inactive
same,outcome,[8],inactive
same,outcome,[9],inactive
same,outcome,[10],inactive
same,outcome,[11],inactive
same,outcome,[12],inactive
same,outcome,[13],inactive
same,outcome,[14],inactive
same,outcome,[15],inactive
same,outcome,[16],inactive
same,outcome,[17],inactive
same,outcome,[18],inactive
same,AC50,[19],63.5 µM (active)
same,AC50,[20],50 µM (active)
O=[N+]([O-])c1cc(C(F)(F)F)c(Cl)c([N+](=O)[O-])c1Nc1ncc(C(F)(F)F)cc1Cl,AC50,[1],15.8 µM (active)
same,AC50,[2],67.9 µM (active)
same,AC50,[3],50 µM (active)
same,AC50,[4],50 µM (active)
same,AC50,[5],60.2 µM (active)
same,AC50,[6],9.95 µM (active)
same,outcome,[7],inactive
same,outcome,[8],inactive
same,AC50,[9],50 µM (active)
same,AC50,[10],23 µM (active)
same,AC50,[11],66.3 µM (active)
same,outcome,[12],inactive
same,outcome,[13],inactive
same,outcome,[14],inactive
same,outcome,[15],inactive
same,outcome,[16],inactive
same,AC50,[17],8.27 µM (active)
same,outcome,[18],inactive
same,AC50,[19],13 µM (active)
